Reference: PubChem BioAssay AID1903 (Southern Research Specialized Biocontainment Screening …, 2009)
Among all 310,000 compounds or so, about 1,200 (0.39%) were called active. The rule behind the calls is not given here. Not all results are given here. Entries with a potency or affinity are not part of this list.

Each molecule was assayed against Large T antigen (Simian virus 40) (UniProt P03070) (assay: SV40 large T antigen inhibitors, biochemical (AID 1903)). Settings: SV40 large T antigen ATPase/helicase inhibition assay; at 20 µM; hits give high values.
Large T antigen (Simian virus 40), sequence (P03070 whole entry, looked up): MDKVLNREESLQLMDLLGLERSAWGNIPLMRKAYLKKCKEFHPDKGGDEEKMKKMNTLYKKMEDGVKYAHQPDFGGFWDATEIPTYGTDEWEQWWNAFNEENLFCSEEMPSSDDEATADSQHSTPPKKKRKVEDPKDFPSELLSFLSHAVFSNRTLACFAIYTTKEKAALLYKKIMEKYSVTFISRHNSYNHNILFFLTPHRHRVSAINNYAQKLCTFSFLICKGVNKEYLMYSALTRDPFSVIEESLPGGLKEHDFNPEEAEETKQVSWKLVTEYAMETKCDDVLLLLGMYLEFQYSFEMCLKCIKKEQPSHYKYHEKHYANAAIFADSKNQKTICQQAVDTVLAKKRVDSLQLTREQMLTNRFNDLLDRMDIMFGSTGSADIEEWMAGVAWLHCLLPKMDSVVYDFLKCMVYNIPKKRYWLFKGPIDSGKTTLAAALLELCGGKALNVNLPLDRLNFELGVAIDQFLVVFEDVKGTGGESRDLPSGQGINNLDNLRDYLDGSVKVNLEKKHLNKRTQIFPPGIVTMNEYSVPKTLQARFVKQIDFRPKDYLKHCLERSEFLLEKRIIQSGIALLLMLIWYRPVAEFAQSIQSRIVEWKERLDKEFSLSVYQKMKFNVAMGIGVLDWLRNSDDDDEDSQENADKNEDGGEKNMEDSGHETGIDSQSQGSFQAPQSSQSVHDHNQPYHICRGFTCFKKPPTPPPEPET

inhibition, inactive:
Cn1c(CNC(=O)C(Cc2ccccc2)NC(=O)c2cccc(F)c2)cc(=O)n(C)c1=O (stereo not drawn) -0.65%, O=C(NNC(=O)c1ccc[nH]1)c1cc(Cl)cc(Cl)c1 10.3%, COc1ccccc1C(=O)NNC(=O)c1ccc(NS(=O)(=O)c2cccs2)cc1 16.7%, O=S(=O)(c1ccccc1)N1CCN(Cc2ccc(Cl)cc2)CC1 10.3%, O=C1CCCC/C1=C/Nc1cccc(C(F)(F)F)c1 18.4%, CC1SCC(NC(=O)c2ccccc2Cl)CS1 (stereo not drawn) 8.46%, CC(=O)OCCN1C(=O)c2cccc3cc([N+](=O)[O-])cc(c23)C1=O 14.1%, Cc1ccc(-c2[nH]ncc2C(=O)c2ccc(Br)cc2)c(O)c1 7.57%, CCCN1C(=O)C(NC(=O)c2ccncc2)(C(F)(F)F)C2=C1CC(C)(C)CC2=O (stereo not drawn) -1.41%, Cc1ccc(/C=C/c2onc(C)c2S(=O)(=O)N2CCC(C(=O)NC(C)(C)C)CC2)cc1 2.7%, CC(C)C(=O)Nc1cccc(-c2csc(-c3ccccc3)n2)c1 -59.4%, CC(C)C(=O)Nc1ccc(-c2csc(-c3ccccc3)n2)cc1 1.63%, CCOC(=O)Cc1csc(NC(=O)/C=C/c2cccc(Br)c2)n1 -3.33%, COc1cc(C(=O)Nn2c(C)nc3ccccc3c2=O)cc(OC)c1OC 7.45%, C=CCOc1ccc(/C=C2/C(=N)N3N=C(CC(=O)N4CCCC4)SC3=NC2=O)cc1OC 11.3%, CC(C)c1ccc(/C=C2\C(=N)N3N=C(CC(=O)N4CCCCC4)SC3=NC2=O)cc1 36.9%, CCc1ccc(/C=C2\C(=N)N3N=C(CC(=O)N4CCCCC4)SC3=NC2=O)cc1 10.1%, CSc1ccc(/C=C2\C(=N)N3N=C(CC(=O)N4CCCCC4)SC3=NC2=O)cc1 26.3%, Cc1ccc(/C=C2/C(=N)N3N=C(CC(=O)N4CCCC4)SC3=NC2=O)cc1 30.2%, Cc1ccc(/C=C2\C(=N)N3N=C(CC(=O)N4CCCCC4)SC3=NC2=O)cc1 26.9%, COc1ccc(/C=C2/C(=N)N3N=C(CC(=O)N4CCCC4)SC3=NC2=O)cc1OC 14.2%, CSc1ccc(/C=C2/C(=N)N3N=C(CC(=O)N4CCCC4)SC3=NC2=O)cc1 12.1%, COc1cc([N+](=O)[O-])ccc1NC(=O)CCCOc1cc(C)ccc1C 8.46%, CCOC(=O)c1nn(-c2ccc(Cl)cc2)c2nc(Nc3ccccc3)cc(=O)n12 5.22%, COc1ccc(C(=O)Nc2ccc(C)cc2C(=O)c2ccccc2)c(OC)c1 5.96%, Cc1ccccc1CNC(=O)c1ccccc1N 14.8%, CCn1cc(/C=C/C(=O)Nc2ccn(Cc3c(F)c(F)c(F)c(F)c3F)n2)cn1 -8.72%, NC(=O)c1ccc(NC(=O)CSc2cn(CC(=O)N3CCOCC3)c3ccccc23)cc1 2.11%, COc1ccc(Nc2ccc(Cl)nn2)cc1 17.6%, C/C(=N\Nc1ncc(Br)cn1)c1cccc([N+](=O)[O-])c1 10.7%, Cc1ccc(/C=C2/C(=N)N3N=C(CC(=O)N4CCCC4)SC3=NC2=O)o1 -4.18%, N=C1/C(=C\c2ccc(Br)o2)C(=O)N=C2SC(CC(=O)N3CCOCC3)=NN12 36.3%, Cc1cccc(C(=O)NNC(=O)CCn2nnc3ccccc32)c1 1.08%, COCc1cc(C)nc(SCC(=O)Oc2ccc(Cl)cc2)c1C#N 16%, COCc1cc(C)nc(SCC(=O)Oc2ccccc2)c1C#N 15.3%, Cc1cc(C(F)(F)F)nn1Cc1n[nH]c(=S)n1-c1ccc(F)cc1 15.9%, CS(=O)(=O)c1ccc(Cl)c(NC(=O)C2CCCN(C(=O)c3ccc(Cl)cc3)C2)c1 (stereo not drawn) 6.85%, COc1ccc(C(=O)NC(C(=O)NCC(=O)Nc2c(C)cccc2C)C(C)C)cc1 (stereo not drawn) 3.58%, Cc1nn(CC(=O)N2CCOCC2)c(=O)c2nn(-c3ccccc3)c(C)c12 1.18%, COc1cc(O)c(C(CCN2CCN(c3ccccc3)CC2)c2ccc3c(c2)OCO3)c(OC)c1 (stereo not drawn) 7.18%, CC(=O)Oc1ccc2c(C)cc(=O)oc2c1 17%, CC(=O)Oc1cc2oc(=O)cc(C)c2cc1Cl 14.8%, CC(C)(C)c1ccc(/C=N/NC(=S)Nc2cccnc2)cc1 9.92%, CN(C(=S)Nc1ccc(Oc2ccccc2)cc1)c1ccc(O)cc1 21.8%, Fc1ccc(/C=N/NC(=S)Nc2cccnc2)cc1 7.01%, CC(C)N(C(=S)Nc1cccnc1)c1ccccc1 12.6%, Fc1cccc(F)c1/C=N/NC(=S)Nc1cccnc1 24.5%, COc1ccc(O)c(/C=N/NC(=S)Nc2cccnc2)c1 25.1%, NC(=O)c1ccc(NC(=O)CCCNC(=O)c2ccc(Cl)cc2)cc1 8.64%, CCc1ccc(C2=NNC(=Nc3cccc(S(=O)(=O)N(C)C)c3)SC2)cc1 4.35%, CCC(C)N(C(=O)c1csnn1)C(C(=O)NC1CCCC1)c1c(F)cccc1Cl (stereo not drawn) 7.33%, CCN(CC)CCNC(=O)c1ccc(NC(=O)c2ccc(C(=O)c3ccccc3)cc2)cc1 37.6%, O=C(NCCc1c[nH]c2ccccc12)C(=O)NCC1OCCCN1S(=O)(=O)c1ccccc1 (stereo not drawn) 16.5%, Cc1ccc(S(=O)(=O)N2CCOC2CNC(=O)C(=O)NCCc2c[nH]c3ccccc23)cc1 (stereo not drawn) -3.07%, COc1ccc(O)c(C(=O)c2cnc3c(c2)c(=O)[nH]c(=O)n3C)c1 3.44%, Fc1ccc(/C=N\Nc2cccc(F)c2)cc1 8.31%, Cc1ccc(N(C(=O)Cc2c[nH]c3ccccc23)C(C(=O)NC2CCCCC2)c2ccco2)cc1 (stereo not drawn) -1.52%, CN(C)CCCOc1ccc2c(c1)Sc1ccccc1CC2=O -4.85%
